Assay outcomes deposited in PubChem by National Center for Advancing Translational Sciences (NCATS).
TRHR PAM: allosteric enhancers of human TRH receptor; P34981; TRHR cells, fluo-8 calcium fluorescence, EC20 TRH enhancement; enhancement, % at 2 µM; 0.66% of 360,000 active; AID 493056; in the data active = enhancement above about 30%; note: 0% is about no effect
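TRHR-expressing cells loaded with fluo-8 calcium dye were read kinetically (ex 480/em 530) during compound addition, then stimulated with an EC20 of TRH (10 nM final). Enhancement of the Gq-mediated intracellular calcium response was scored.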
GRP78 ERSR act: inducers of ER stress response in human glioma cells; U87-MG GRP78 promoter luciferase reporter, 16 h; Potency, µM, for inactives: at the top dose activation, actives largely listed as activators; 0.02% of 420,000 active; active = well fitted activation curve with a large enough effect; note: potency is the fitted concentration of half-maximal effect; series mostly up to about 76 µM; % of control where 0% means no effect; nearly all actives have a fitted effect of over 35% in size
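Stably transfected U87-MG glioma cells carrying a GRP78-based luciferase sensor; 16 h compound incubation. Luminescence end-point read 10 min after Bright-Glo addition at room temperature.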
D1 PAM: human D1 dopamine receptor positive modulation; P21728; HEK293 TREx D1 cells, calcium flux, dopamine EC20 potentiation; potentiation, % at 10 µM; 0.036% of 360,000 active; in the data active = potentiation above about 30%; note: 0% is about no effect
Target sequence (P21728 whole entry, looked up): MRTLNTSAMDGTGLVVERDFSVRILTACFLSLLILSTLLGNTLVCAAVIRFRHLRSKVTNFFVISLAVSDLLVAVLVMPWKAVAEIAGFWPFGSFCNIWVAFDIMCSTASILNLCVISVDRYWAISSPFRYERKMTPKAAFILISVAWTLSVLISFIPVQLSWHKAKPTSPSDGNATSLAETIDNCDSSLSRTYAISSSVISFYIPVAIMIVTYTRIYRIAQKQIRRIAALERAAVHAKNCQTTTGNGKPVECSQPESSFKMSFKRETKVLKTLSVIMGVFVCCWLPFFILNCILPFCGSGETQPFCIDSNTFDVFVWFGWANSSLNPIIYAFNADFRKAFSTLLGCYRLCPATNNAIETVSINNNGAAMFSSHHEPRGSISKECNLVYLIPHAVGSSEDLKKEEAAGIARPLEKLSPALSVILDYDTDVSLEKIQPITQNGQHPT
D1 antagonist: blocks dopamine activation of the human D1 receptor; activity change, negative = inhibition, % at 10 µM; HEK293 TREx D1 cells, calcium flux, dopamine EC80; hits give low values; 3.2% of 360,000 active; in the data active = activity change below about -30%; note: % is set by controls: 0 for no effect and ±100 for the full control effect
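Allosteric or orthosteric antagonism assessed as attenuation of the calcium response to EC80 dopamine, added 180 s after compound, in induced HEK293 Trex D1 cells loaded with no-wash calcium dye.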
TRHR agonist: agonists of human TRH receptor | activation, % at 2 µM | AID 493084 | TRHR cells, calcium flux fluo-8, FDSS agonist mode | 0.18% of 360,000 active; note: 0% is about no effect
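Agonist-mode FDSS calcium read (Ex 480/Em 530, 1 s cycles) in 1536-well TRHR cells with fluo-8 dye, after 10-cycle baseline and 23 nL compound addition; TRH at EC20 (10 nM final) added afterwards for the enhancer phase.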
D1 agonist: activates the human D1 dopamine receptor; HEK293 T-REx D1 cells, calcium flux, agonist mode; activation, % at 2 µM; 1% of 360,000 active; note: 0% is about no effect
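Agonism was scored from calcium flux recorded over 180 s (1 read/s) after pintool compound addition, following a 10-cycle baseline. Cells were inducible force-coupled HEK293 TREx D1, plated overnight at 30 C and loaded with no-wash calcium dye.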
* marks the source's active call; other numbers are inactive results; · = not tested or not shown. A selection: hits, their analogues and other compounds. The true share with any hit is near 4%. Cut-off read from the data, not from the text of the source, unless noted: active = activation above about 30%; inactive = the rest.

SMILES	TRHR PAM	GRP78 ERSR act	D1 PAM	D1 antagonist	TRHR agonist	D1 agonist
CCc1ccc(-n2c(Cc3ccccc3)nnc2SCc2nc(-c3cccs3)no2)cc1	2	-3%	18	-37*	-1	84*
CCOC(=O)C1CCN(S(=O)(=O)c2ccc(OC)c(OC)c2)CC1	8	0%	-2	1	-1	6
COc1ccc(OC)c(C2/C(=C(/O)c3ccccc3)C(=O)C(=O)N2Cc2ccco2)c1 (configuration not stated)	-2	-3%	-6	-9	0	2
COc1ccccc1CNC(=O)c1ccc(CS(=O)(=O)c2ccc(C)cc2)o1	0	-1%	-4	-50*	0	12
CC1CCCCN1C(=O)CSc1nnc2c(n1)[nH]c1ccc(F)cc12 (configuration not stated)	5	1%	1	-4	0	0
CC(=O)NCCNc1ncnc2ccc(-c3ccccc3Cl)cc12	·	-2%	·	·	·	·
CC(C)(C)c1ccc(C(=O)NCC(=O)N2CCCC2)cc1	5	6%	5	-3	1	4
COc1ccc(C(=O)NCCC2=CCCCC2)cc1S(=O)(=O)N1CCOCC1	6	-3%	4	13	0	1
CC(C)Sc1nc2c(c(=O)[nH]1)C(c1cccs1)C1=C(CC(C)(C)CC1=O)N2 (configuration not stated)	33*	-2%	1	4	0	0
O=C(CSc1nnnn1-c1ccc(O)cc1)c1cc2ccccc2o1	3	-1%	-4	-25	0	32*
COc1ccc(/C=N/NC(=O)c2ccc3c(c2)NC(=O)C(C)(C)O3)cc1OC	-3	-3%	-6	-20	0	0
CCOc1ccccc1N(C)S(=O)(=O)c1ccc2c(c1)CC(C)N2C(=O)C1CC1 (configuration not stated)	-4	2%	-8	-32*	0	20
Cc1cccc(NC(=O)c2ccccc2SCc2ccc(F)cc2)n1	-2	-2%	0	-34*	0	3
COc1ccc(C(=O)NC(=S)N2CCN(c3ccc([N+](=O)[O-])cc3)CC2)cc1	1	-3%	-5	-31*	0	5
Clc1nssc1=Nc1ccc(Br)cc1	2	2%	-6	-11	1	34*
O=C(Nc1cccc([N+](=O)[O-])c1)c1cccc(C(=O)Nc2cccc([N+](=O)[O-])c2)c1	14	4%	-1	-19	-1	19
Cn1nc(C(F)(F)F)c2cc(C(=O)Nc3ccc(C(F)(F)F)cc3)sc21	-11	-7%	-7	-45*	2	21
COc1ccc(S(=O)(=O)N2CCCC(C(=O)N3CCN(Cc4ccccc4)CC3)C2)cc1Cl (configuration not stated)	·	-4%	·	·	·	·
O=Cc1c[nH]c2ccccc12	0	-2%	7	-55*	-1	1
Cc1ccc(S(=O)(=O)/N=C2\C=C(Nc3cccc(C(=O)O)c3)C(=O)c3ccccc32)cc1	0	-15%	-7	7	0	3
O=C(O)c1ccc2c(c1)C(=O)N([C@H](Cc1ccc(C(F)(F)F)cc1)C(=O)O)C2=O	1	·	-3	-48*	0	1
Cc1ccccc1OCCn1c(C)nc2ccccc21	-14	-1%	-10	-41*	-2	14
Cc1ccc(S(=O)(=O)N2CCCCC2)cc1NC(=O)C1=NN(c2ccccc2)C(=O)CC1	-6	-3%	-9	-44*	0	6
CCOc1ccc(NC2CCCCC2NS(=O)(=O)c2ccccc2)cc1 (configuration not stated)	0	-4%	22	-35*	-1	-1
Cc1ccc(/C=C2\CCC3=C2OC(N)=C(C#N)C3c2ccc(C)cc2)cc1 (configuration not stated)	15	-3%	-5	-57*	68*	135*
SMILES	TRHR PAM	GRP78 ERSR act	D1 PAM	D1 antagonist	TRHR agonist	D1 agonist
CN1CCC(CNC(=O)Nc2ccccc2)(c2ccccc2)CC1	-3	-1%	-2	0	0	-3
Cc1cc(/C=C2\SC(=O)N(C)C2=O)c(C)n1-c1ccc(O)cc1	3	-4%	-4	-3	0	8
Cc1ccc(NC(=O)Cn2cc(S(=O)(=O)c3ccccc3)c(=O)c3cc4c(cc32)OCO4)cc1	28	-1%	3	3	-2	-2
COC(=O)CCC(=O)NC1CC(C)(C)Cc2c1cnn2-c1ccc(F)cc1 (configuration not stated)	38*	-1%	-4	10	0	0
CCCC/C(C)=N/NC(=O)CN(c1ccc(Br)cc1)S(=O)(=O)c1ccccc1	-5	-3%	-4	-3	1	3
CN1/C(=C/C(=O)COC(=O)CN2C(=O)C3CC=CCC3C2=O)C(C)(C)c2ccccc21 (configuration not stated)	·	-3%	·	·	·	·
Cc1nnc(SCC(=O)NC2CCCc3c2cnn3-c2ccccc2F)o1 (configuration not stated)	7	5%	-1	-39*	1	1
Cn1c(CCC(=O)OCC(=O)NCC(F)(F)F)nc(=O)c2ccccc21	0	-1%	-3	6	0	3
COc1cc(/C=C(/C(=O)O)c2ccc(-c3ccccc3)cc2)cc(OC)c1OC	1	-1%	-8	-42*	0	-3
COc1ccc(NS(=O)(=O)c2cc(NC(=O)CNC(=O)c3cccc(OC)c3)ccc2C)cc1	1	-6%	14	-10	0	5
CC1CCN(CCn2c(=S)[nH]c3ccccc3c2=O)CC1	1	-5%	-5	-1	2	0
COCCCNc1nc2c(c(=O)n(C)c(=O)n2C)n1Cc1cccc(OC)c1	-3	-4%	1	-9	0	0
COc1ccc(C)cc1-n1nnnc1SCC(=O)NC(=O)NCc1ccco1	-5	-3%	-2	-37*	-1	2
C=CCN(c1ccccc1OC)S(=O)(=O)c1cccc(C(=O)OCC(=O)N2CCOCC2)c1	·	-5%	·	·	·	·
Cc1ccc(-c2c(C#N)c(N)nc3c2CCCCC3)o1	9	0%	2	-48*	0	3
OCCCNc1nc(-c2ccc(Cl)cc2)nc2ccccc12	-4	-4%	-6	-9	1	0
COc1cc(C)ccc1OCCCCOc1ccccc1C(C)=O	-10	0%	-6	-49*	0	18
C#CCN1C(=O)S/C(=C/C=C/c2ccc(N(C)C)cc2)C1=O	19	-2%	1	-1	1	98*
Cc1ccc(NC(=S)N/N=C/c2ccc([N+](=O)[O-])s2)cc1	-3	-2%	-4	10	6	31*
CC1=CC(=O)C=C/C1=C(/c1ccc(O)cc1C)c1ccccc1S(=O)(=O)O	7	-5%	-3	-4	1	1
